According to PubChem BioAssay (NCI):
About 79,000 compounds went through this panel and 15% of them were active in at least one assay; those are over-represented in the sample as a whole. Active and inactive are the calls of the source. Cut-off read from the data, not from the text of the source: active = growth inhibition above about 70%; inactive = the rest.

Experiments:
[1] = NCI Yeast Anticancer Drug Screen. Data for the rad50 strain (AID 155);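 note: 0% = growth of vehicle-only cultures of the same strain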; details: S. cerevisiae rad50 strain growth inhibition, active compounds read high
Method in brief: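 Vehicle-treated cultures provide the reference for the growth inhibition reported for compound-exposed, repair-deficient yeast.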

[2] = NCI Yeast Anticancer Drug Screen. Data for the mec2-1 strain (AID 157); details: S. cerevisiae mec2-1 strain, active compounds read high
Method in brief: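 Readout is yeast growth inhibition, normalised to vehicle-treated controls, in the mec2-1 strain exposed to compound.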

[3] = NCI Yeast Anticancer Drug Screen. Data for the sgs1 mgt1 strain (AID 161);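 note: 0% = growth of cultures given vehicle only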; details: S. cerevisiae sgs1 mgt1 strain, active compounds read high
Method in brief: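 Percent growth inhibition was derived by comparing compound-exposed mutant yeast with vehicle-exposed cultures. The strain carries alterations in DNA damage repair.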

[4] = NCI Yeast Anticancer Drug Screen. Data for the cln2 rad14 strain (AID 165);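 note: 0% = growth equal to vehicle treated cultures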; details: S. cerevisiae cln2 rad14 strain, active compounds read high
Method in brief: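 Relative to vehicle controls, growth inhibition of compound-treated cln2 rad14 yeast was recorded.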

[5] = NCI Yeast Anticancer Drug Screen. Data for the bub3 strain (AID 167); details: S. cerevisiae bub3 mutant strain, active compounds read high
Method in brief: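 Mutant yeast screening strain plus compound; vehicle-treated cultures serve as the 0% inhibition reference.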

[6] = NCI Yeast Anticancer Drug Screen. Data for the mlh1 rad18 strain (AID 175); details: S. cerevisiae mlh1 rad18 strain growth inhibition, active compounds read high
Method in brief: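 Test agents were incubated with a yeast strain of defined genotype (DNA damage repair defect). Inhibition of growth was derived by comparison with vehicle-exposed cultures.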

[7] = at 5.0 µM (retest, dose inferred, filed as 0.5)
[8] = at 50.0 µM (retest, dose inferred, filed as 5.0)

Measured: growth inhibition

CCc1cccc(CC)c1N=Nc1c(N)nc(N)[nH]c1=O
inactive: [1]; [7] -11% | [1]; [8] -6% | [1]; at 50.0 µM -4.8% | [2]; [7] -23% | [2]; [8] -9% | [2]; at 50.0 µM -32% | [3]; [7] -11% | [3]; [8] 6% | [3]; at 50.0 µM 39.8% | [4]; [7] 0% | [4]; [8] 2% | [4]; at 50.0 µM -21% | [5]; [7] -2% | [5]; [8] -3% | [5]; at 50.0 µM -19.8% | [6]; [7] 8% | [6]; [8] -30% | [6]; at 50.0 µM -11.7%

CCCCCCCN1C(=O)c2ccccc2S1(=O)=O
active: [1]; [8] 95% | [1]; at 50.0 µM 95.1% | [2]; [8] 76% | [2]; at 50.0 µM 87.3% | [3]; [8] 94% | [3]; at 50.0 µM 86.2% | [4]; [8] 73% | [5]; [8] 89% | [5]; at 50.0 µM 93.5% | [6]; [8] 96% | [6]; at 50.0 µM 84.8%
inactive: [1]; [7] -2% | [2]; [7] -12% | [3]; [7] 12% | [4]; [7] -4% | [4]; at 50.0 µM 43% | [5]; [7] 14% | [6]; [7] 39%

CCC1=C(c2ccc(OC(C)=O)cc2)Cc2cc(OC(C)=O)ccc21
active: [3]; [8] 72% | [4]; [8] 79% | [5]; [8] 83% | [6]; [8] 84%
inactive: [1]; [7] -14% | [1]; [8] 64% | [1]; at 50.0 µM -4.5% | [2]; [7] -13% | [2]; [8] 67% | [2]; at 50.0 µM -9% | [3]; [7] -3% | [3]; at 50.0 µM 5.55% | [4]; [7] -9% | [4]; at 50.0 µM 4% | [5]; [7] -3% | [5]; at 50.0 µM 26% | [6]; [7] -13% | [6]; at 50.0 µM 4.55%

Oc1ccc(N=Nc2ccc(Cl)cc2)cc1O
inactive: [1]; [7] -30% | [2]; [7] -8% | [3]; [7] 8% | [4]; [7] -7% | [5]; [7] -35% | [6]; [7] -7%
active: [1]; [8] 98% | [1]; at 50.0 µM 98.4% | [2]; [8] 98% | [2]; at 50.0 µM 98.3% | [3]; [8] 98% | [3]; at 50.0 µM 98.5% | [4]; [8] 97% | [4]; at 50.0 µM 97.7% | [5]; [8] 98% | [5]; at 50.0 µM 97.8% | [6]; [8] 98% | [6]; at 50.0 µM 98.2%

C=C1CCC[C@@H]2[C@@](C)(CC3=CC(=O)C=CC3=O)C(C)CC[C@]12C (stereo not given in full)
active: [1]; [8] 96% | [1]; at 50.0 µM 98.5% | [2]; [8] 96% | [2]; at 50.0 µM 88.7% | [3]; [8] 97% | [3]; at 50.0 µM 98.7% | [4]; [8] 93% | [4]; at 50.0 µM 95.2% | [5]; [8] 96% | [5]; at 50.0 µM 98.6% | [6]; [8] 95% | [6]; at 50.0 µM 98.5%
inactive: [1]; [7] 39% | [2]; [7] 43% | [3]; [7] 54% | [4]; [7] 7% | [5]; [7] 27% | [6]; [7] 55%

CCNC(=S)N/N=C(/C)c1cccc(/C(C)=N\NC(=S)NCC)n1
inactive: [1]; [7] 1% | [1]; [8] 12% | [1]; at 50.0 µM 57.5% | [2]; [7] 10% | [2]; [8] 10% | [2]; at 50.0 µM 38.4% | [3]; [7] 13% | [3]; [8] 24% | [3]; at 50.0 µM 63.7% | [4]; [7] 8% | [4]; [8] 6% | [4]; at 50.0 µM 19.1% | [5]; [7] 18% | [5]; [8] 38% | [5]; at 50.0 µM 54.2% | [6]; [7] 12% | [6]; [8] 22% | [6]; at 50.0 µM 37.7%

Clc1ccc2ns[s+]c2c1
inactive: [1]; [7] 8% | [2]; [7] 13% | [2]; at 50.0 µM 48.1% | [3]; [7] 12% | [4]; [7] 21% | [4]; [8] 49% | [4]; at 50.0 µM 47.8% | [5]; [7] 26% | [6]; [7] 17% | [6]; at 50.0 µM -27.7%
active: [1]; [8] 78% | [1]; at 50.0 µM 73.7% | [2]; [8] 93% | [3]; [8] 86% | [3]; at 50.0 µM 80.6% | [5]; [8] 96% | [5]; at 50.0 µM 72.3% | [6]; [8] 85%

COC(=O)C(=O)C(C(=O)Nc1cccc(C)c1C)C1Sc2ccccc2NC1=O (stereo not given)
active: [1]; [7] 99% | [1]; [8] 99% | [2]; [7] 88% | [2]; [8] 88% | [2]; at 50.0 µM 70.2% | [3]; [7] 99% | [3]; [8] 99% | [4]; [7] 95% | [4]; [8] 95% | [5]; at 50.0 µM 81.7% | [6]; [7] 92% | [6]; [8] 92% | [6]; at 50.0 µM 81.5%
inactive: [1]; at 50.0 µM 51.1% | [3]; at 50.0 µM 69.5% | [4]; at 50.0 µM 52.8% | [5]; [7] 65% | [5]; [8] 65%

CCOc1ccc2nc([NH-])sc2c1.CCOc1ccc2nc([NH-])sc2c1.CCOc1ccc2nc([NH-])sc2c1.CCOc1ccc2nc([NH-])sc2c1.[Cl][Rh][Cl]
active: [6]; [8] 81% | [6]; at 50.0 µM 80%
inactive: [1]; [7] -5% | [1]; [8] 46% | [1]; at 50.0 µM 29.9% | [2]; [7] 0% | [2]; [8] 32% | [2]; at 50.0 µM 31.6% | [3]; [7] 4% | [3]; [8] 63% | [3]; at 50.0 µM 67.2% | [4]; [7] -5% | [4]; [8] 26% | [4]; at 50.0 µM 30.1% | [5]; [7] -10% | [5]; [8] 34% | [5]; at 50.0 µM 0.25% | [6]; [7] 6%

CCCCCCCCCCCCCCOS(=O)(=O)O
active: [1]; [8] 99% | [1]; at 50.0 µM 99.5% | [2]; [8] 73% | [2]; at 50.0 µM 99.7% | [3]; [8] 100% | [3]; at 50.0 µM 99.6% | [4]; at 50.0 µM 99.6% | [5]; at 50.0 µM 99.7% | [6]; [8] 98% | [6]; at 50.0 µM 99.5%
inactive: [1]; [7] 26% | [2]; [7] -27% | [3]; [7] -1% | [4]; [7] 8% | [4]; [8] 61% | [5]; [7] -9% | [5]; [8] 35% | [6]; [7] 12%
